Experimental data taken from the supplement of paper PMC6089552.
Among all 3,200 compounds or so, about 300 (9.4%) showed activity. Shown is part of a subset that was picked to be rich in actives.

Tested on: A673/TR/shEF
Test: cell viability (LOESS-normalised, relative to median of negative controls) (log2 ratio); higher = more viable cells (less compound effect), active = hit call of the paper (over 3 MAD below the median)
Conditions: treatment time: 72 h
Procedure, shortened: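 A673/TR/shEF Ewing sarcoma cells were plated at 1,500 per well in 384-well plates and cultured with or without doxycycline, added 24 h before compounds, to induce EWS-FLI1 shRNA knockdown. Library compounds at two or more concentrations, alongside DMSO controls, were applied for three days. Cell viability was measured by CellTiter-Glo luminescence on an Envision reader. Readings were LOESS-corrected per plate, divided by the median of negative controls and log2-transformed, and hits were wells lying at least three median absolute deviations from the median of all screened wells.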

[1] = 0.25 µM, library screen: screen1, EWS-FLI1 expression: high (no doxycycline)
[2] = 0.25 µM, library screen: screen1, EWS-FLI1 expression: low (doxycycline-induced shRNA knockdown)
[3] = 2.5 µM, library screen: screen1, EWS-FLI1 expression: high (no doxycycline)
[4] = 2.5 µM, library screen: screen1, EWS-FLI1 expression: low (doxycycline-induced shRNA knockdown)
[5] = 0.025 µM, library screen: screen1, EWS-FLI1 expression: high (no doxycycline)
[6] = 0.025 µM, library screen: screen1, EWS-FLI1 expression: low (doxycycline-induced shRNA knockdown)
[7] = 0.25 µM, library screen: screen2, EWS-FLI1 expression: high (no doxycycline)
[8] = 0.25 µM, library screen: screen2, EWS-FLI1 expression: low (doxycycline-induced shRNA knockdown)
[9] = 2.5 µM, library screen: screen2, EWS-FLI1 expression: high (no doxycycline)
[10] = 2.5 µM, library screen: screen2, EWS-FLI1 expression: low (doxycycline-induced shRNA knockdown)
[11] = 25 µM, library screen: screen1, EWS-FLI1 expression: high (no doxycycline)
[12] = 25 µM, library screen: screen1, EWS-FLI1 expression: low (doxycycline-induced shRNA knockdown)
[13] = 0.103 µM, library screen: screen3, EWS-FLI1 expression: high (no doxycycline)
[14] = 0.103 µM, library screen: screen3, EWS-FLI1 expression: low (doxycycline-induced shRNA knockdown)
[15] = 0.308 µM, library screen: screen3, EWS-FLI1 expression: high (no doxycycline)
[16] = 0.308 µM, library screen: screen3, EWS-FLI1 expression: low (doxycycline-induced shRNA knockdown)
[17] = 0.926 µM, library screen: screen3, EWS-FLI1 expression: high (no doxycycline)
[18] = 0.926 µM, library screen: screen3, EWS-FLI1 expression: low (doxycycline-induced shRNA knockdown)
[19] = 2.8 µM, library screen: screen3, EWS-FLI1 expression: high (no doxycycline)
[20] = 2.8 µM, library screen: screen3, EWS-FLI1 expression: low (doxycycline-induced shRNA knockdown)
[21] = 8.3 µM, library screen: screen3, EWS-FLI1 expression: high (no doxycycline)
[22] = 8.3 µM, library screen: screen3, EWS-FLI1 expression: low (doxycycline-induced shRNA knockdown)
[23] = 25 µM, library screen: screen3, EWS-FLI1 expression: high (no doxycycline)
[24] = 25 µM, library screen: screen3, EWS-FLI1 expression: low (doxycycline-induced shRNA knockdown)

Measured: cell viability (log2)

CSc1ccc(CN2CCN(Cc3ccco3)CC2)cc1
inactive: [1] 0.0257 | [2] 0.0474 | [3] 0.00049 | [4] 0.109

CC(C)n1cnc2c(NCc3ccccc3)nc(NCCO)nc21
inactive: [5] 0.171 | [6] -0.0915 | [1] 0.129 | [2] -0.0331 | [7] 0.226 | [8] 0.0704 | [3] -0.011 | [4] 0.0676 | [9] 0.247 | [10] 0.0622 | [11] -0.0635 | [12] 0.0737

Cn1cnc2c(NCc3ccccc3)nc(NCCO)nc21
inactive: [5] 0.0452 | [6] 0.063 | [1] 0.0867 | [2] 0.0323 | [7] 0.272 | [8] 0.106 | [3] 0.0349 | [4] 0.0403 | [9] 0.208 | [10] 0.113 | [11] 0.00929 | [12] 0.0531

CC[C@H](CO)Nc1nc(NCc2ccccc2)c2ncn(C(C)C)c2n1
inactive: [5] 0.0954 | [6] 0.0682 | [13] 0.0283 | [14] -0.038 | [1] 0.0519 | [2] 0.0253 | [7] 0.213 | [8] 0.0581 | [15] 0.0653 | [16] 0.0646 | [17] -0.0162 | [18] 0.042 | [3] 0.0221 | [4] 0.0445 | [19] 0.0824 | [20] -0.0161 | [21] 0.118 | [22] 0.0527 | [11] -0.0359 | [12] 0.0272 | [23] 0.0337 | [24] 0.0206
active: [9] -0.591 | [10] -0.646

CN1C(=O)CCC1c1cccnc1 (stereo unspecified)
inactive: [7] 0.264 | [8] 0.181 | [9] 0.161 | [10] 0.0586

CN[C@H](Cc1ccccc1)C(=O)N1CCC[C@H]1C(=O)N[C@@H](Cc1c[nH]c2ccccc12)C(=O)C(F)(F)C(F)(F)F
inactive: [7] 0.168 | [8] 0.0679 | [9] 0.0864 | [10] 0.0322

C[C@H](CCC(=O)O)[C@H]1CC[C@H]2[C@@H]3C[C@H](O)C4C[C@H](O)CC[C@]4(C)[C@H]3CC[C@]12C (stereo partly specified)
inactive: [1] 0.0369 | [2] -0.0168 | [3] 0.0626 | [4] -0.0216

CO[C@H]1C[C@@H]2CC[C@@H](C)[C@@](O)(O2)C(=O)C(=O)N2CCCC[C@H]2C(=O)O[C@H]([C@H](C)C[C@@H]2CC[C@@H](O)[C@H](OC)C2)CC(=O)[C@H](C)/C=C(\C)[C@@H](O)[C@@H](OC)C(=O)[C@H](C)C[C@H](C)/C=C/C=C/C=C/1C
active: [13] -0.737 | [14] -0.644 | [15] -0.758 | [16] -0.612 | [17] -0.692 | [18] -0.65 | [19] -0.692 | [20] -0.756 | [21] -0.726 | [22] -0.651 | [23] -0.719 | [24] -0.63

CO[C@H]1C[C@@H]2CC[C@@H](C)[C@@](O)(O2)C(=O)C(=O)N2CCCC[C@H]2C(=O)O[C@H]([C@H](C)C[C@@H]2CC[C@@H](OCCO)[C@H](OC)C2)CC(=O)[C@H](C)/C=C(\C)[C@@H](O)[C@@H](OC)C(=O)[C@H](C)C[C@H](C)/C=C/C=C/C=C/1C
active: [13] -0.823 | [14] -0.667 | [15] -0.931 | [16] -0.779 | [17] -0.921 | [18] -0.761 | [19] -0.899 | [20] -0.779 | [21] -1.09 | [22] -0.731 | [23] -0.943 | [24] -0.733

CO[C@H]1C[C@@H]2CC[C@@H](C)[C@@](O)(O2)C(=O)C(=O)N2CCCC[C@H]2C(=O)O[C@H]([C@H](C)C[C@@H]2CC[C@@H](OC(=O)C(C)(CO)CO)[C@H](OC)C2)CC(=O)[C@H](C)/C=C(\C)[C@@H](O)[C@@H](OC)C(=O)[C@H](C)C[C@H](C)/C=C/C=C/C=C/1C
active: [13] -0.862 | [14] -0.712 | [15] -0.972 | [16] -0.713 | [17] -0.859 | [18] -0.683 | [19] -0.839 | [20] -0.886 | [21] -0.828 | [22] -0.678 | [23] -0.905 | [24] -0.717

CO[C@H]1CC2CC[C@@H](C)[C@@](O)(O2)C(=O)C(=O)N2CCCC[C@H]2C(=O)O[C@H]([C@H](C)C[C@@H]2CC[C@@H](OP(C)(C)=O)[C@H](OC)C2)CC(=O)[C@H](C)/C=C(\C)[C@@H](O)[C@@H](OC)C(=O)[C@H](C)C[C@H](C)/C=C/C=C/C=C/1C
active: [13] -0.93 | [14] -0.714 | [15] -0.852 | [16] -0.724 | [17] -0.888 | [18] -0.755 | [19] -0.837 | [20] -0.688 | [21] -0.983 | [22] -0.734 | [23] -1.05 | [24] -0.738

O=C(O)CSc1nnc(COc2ccccc2)n1-c1ccc(Cl)cc1
inactive: [1] 0.0719 | [2] -0.0199 | [3] 0.0305 | [4] 0.0659

CC1(C)C=CC(=O)[C@@]2(C)C1CC(=O)[C@]1(C)C2CC[C@@]2(C)[C@H](c3ccoc3)OC(=O)C3OC321 (stereo partly specified)
inactive: [1] 0.0164 | [2] 0.0615 | [3] 0.135 | [4] 0.0703

C=C(O)CCC/C=C\C[C@@H]1[C@@H](/C=C/[C@H](O)C2Cc3ccccc3C2)[C@@H](F)C[C@@H]1O
inactive: [7] 0.175 | [8] 0.154 | [9] 0.111 | [10] 0.184

Cc1ccc2c(c1)C(N1CCN(C)CC1)=Nc1cccnc1N2
inactive: [7] 0.144 | [8] 0.13 | [9] 0.0813 | [10] 0.0355

CC1(C)C=Cc2cc3ccc(=O)oc3cc2O1
inactive: [1] 0.0334 | [2] 0.0455 | [3] 0.0429 | [4] 0.132

Cc1ccc(C(=O)NCc2ccc3c(c2)OCO3)cc1
inactive: [1] 0.0742 | [2] -0.0061 | [3] 0.0676 | [4] 0.0498
